The values below come from the supplement of paper PMC13380429.

Structures can show the parent of a compound that is named as a salt.

The experiment has as its system Vero E6 infected with SARS-CoV-2. Kind of experiment: morphology score (similarity to uninfected cells); higher = more like uninfected cells. To be noted: 24 h.
`COc1cccc(N2CCN(C3=Nc4c(F)cccc4[C@H](CC(=O)O)N3c3cc(C(F)(F)F)ccc3OC)CC2)c1` [letermovir] (10 µM) came in with a morphology score of -0.0548. As for `CCc1ccc(/C=C2/SC(=S)NC2=O)cc1` (10 µM), the morphology score worked out at 0.0397.

`CC[C@H](c1ccc(O)cc1)[C@@H](CC)c1ccc(O)cc1` [hexestrol] (10 µM) registered a morphology score of 0.143. The result for `Cc1nc(C)c(Cl)c(O)c1Cl` [clopidol] (10 µM) reads -0.0297.

In the case of `COc1cnc(NS(=O)(=O)c2ccc(N)cc2)nc1` [sulfameter] (10 µM), the morphology score worked out at 0.131. For `CC(C)(C)Cn1c(N)nc2ccc(-c3[nH]c(C(C)(C)C)nc3-c3ccc(F)cc3)nc21` (10 µM) the value was -0.205. Compound `Cc1nc2ccccn2c(=O)c1CCN1CCC(C(=O)c2ccc(F)cc2)CC1` [pirenperone] (10 µM) returned a morphology score of 0.172.

Take `CO[C@H]1[C@H](O)[C@@H](O)[C@@H](O)[C@H](O)[C@@H]1O` [pinitol] (10 µM): the morphology score is -0.0343. In turn, `CO/N=C(\C(=O)N[C@@H]1C(=O)N2C(C(=O)O)=C(CSc3nc(C)c(CC(=O)O)s3)CS[C@H]12)c1csc(N)n1` [cefodizime] (10 µM) gave a morphology score of 0.129. For `C[C@H]1CO[C@@H]2Cn3cc(C(=O)NCc4ccc(F)cc4F)c(=O)c(O)c3C(=O)N12` (10 µM) the value was -0.00851; for `CC1(C)N=C(N)N=C(N)N1OCCCOc1cc(Cl)c(Cl)cc1Cl` (10 µM), 0.205.

`Cc1ccccc1/N=N/c1ccc(NC(=O)c2ccnn2C)c(C)c1` (10 µM) displayed a morphology score of -0.087.

On to `CN1CCN(CCCN2c3ccccc3Sc3ccc(S(=O)(=O)N(C)C)cc32)CC1` [thioproperazine] (10 µM), for which the morphology score was found to be 0.251. The result for `COC1=C2C[C@@H](C)C[C@H](OC)[C@H](O)[C@@H](C)/C=C(\C)[C@H](OC(N)=O)[C@@H](OC)/C=C\C=C(/C)C(=O)NC(=CC1=O)C2=O` [geldanamycin] (0.833333 µM) reads -0.177; that for `Cc1cccc(-c2nn3c(c2-c2ccnc4ccc(C(N)=O)cc24)CCC3)n1` (10 µM), 0.128. Turning to `CCCC(CCC)C(=O)NCC(N)=O` [valrocemide] (10 µM), the morphology score is 0.062. Compound `CCn1cc(C(=O)O)c(=O)c2cnc(N3CCCC3)nc21` [piromidic-acid] (10 µM) displayed a morphology score of 0.0342. Take `CN[C@@H]1[C@H](O[C@H]2[C@H](O[C@H]3[C@H](O)[C@@H](O)[C@H](N=C(N)N)[C@@H](O)[C@@H]3N=C(N)N)O[C@@H](C)[C@]2(O)C=O)O[C@@H](CO)[C@H](O)[C@H]1O` [STREPTOMYCIN SULFATE [5mM; 10% aq DMSO + 5mM ethanolamine]] (10 µM): the morphology score was determined as 0.104. `CCS(=O)(=O)N1CCC[C@@H]2CN3CCc4cc(OC)ccc4[C@@H]3C[C@@H]21` (10 µM) gave a morphology score of 0.0669. On to `CCNC(=O)CCC/C=C\C[C@@H]1[C@@H](/C=C/[C@@H](O)CCc2ccccc2)[C@H](O)C[C@@H]1O` [bimatoprost] (10 µM), for which the morphology score amounted to 0.0397.

`C1CCC(/N=C(\NC23CC4CC(CC(C4)C2)C3)N2CCOCC2)CC1` (10 µM): the morphology score is -0.0395. Compound `CN(C)CC/C=C1/c2ccccc2Sc2ccc(Cl)cc21` [chlorprothixene] (10 µM) displayed a morphology score of 0.434.

Take `Cn1nc(C(C)(C)C)cc1C(=O)N[C@@H](Cc1cccc(Cl)c1)C(=O)NCC#N` [cathepsin-inhibitor-1] (10 µM): the morphology score worked out at 0.186. `O=C(/C=C/c1ccccc1)NCCO` [brolitene] (10 µM) gave a morphology score of 0.199. The result for `CCOC(=O)[C@H](Cc1ccccc1)NC(=O)c1cc(Cl)c(OCCN2CCN(C)CC2)c(Cl)c1O` (10 µM) reads 0.414. Compound `CC(=O)Nc1ccc(OC(C)=O)cc1` [diacetamate] (10 µM) yielded a morphology score of 0.116. The compound `Cc1ccccc1C(=O)Nc1ccc(C(=O)N2CCCC(N(C)C)c3ccccc32)cc1` (centres undefined) [mozavaptan] (0.833333 µM) gave a morphology score of 0.0205. With `CC(C)c1ccccc1S(=O)(=O)c1cc(N)c2ncccc2c1[N+](=O)[O-]` (10 µM), the morphology score was determined as 0.225. Turning to `O=C(NC(=O)c1c(F)cccc1Cl)NC1c2ccccc2-c2ccccc21` (10 µM), the morphology score came to 0.143. `O=C(Oc1cccc2cccnc12)c1ccccc1` [benzoxiquine] (10 µM): the morphology score worked out at 0.116. `O=C(O)CCCCCCCC(=O)O` [azelaic-acid] (10 µM): the morphology score stood at 0.0279. Compound `COc1cc(N)cn[n+]1-c1ccccc1` [amezinium] (10 µM) gave a morphology score of 0.0864. `C[C@H]1CNCCCN1S(=O)(=O)c1cccc2cncc(F)c12` [ripasudil] (10 µM) came in with a morphology score of 0.438. For `CCCCOc1ccc(C(=O)CCN2CCCCC2)cc1` [dyclonine] (10 µM) the value was 0.347; for `COCCNC(=O)COc1ccc(OCCNC[C@H](O)COc2ccccc2)cc1` (10 µM), 0.0156. The result for `O=C(O)c1cc(O)c2ccc(Cl)cc2n1` [7-chlorokynurenic-acid] (10 µM) reads 0.0315; that for `CC(C)n1c(/C=C/[C@@H](O)C[C@@H](O)CC(=O)O)c(-c2ccc(F)cc2)c2ccccc21` [fluvastatin] (0.833333 µM), -0.082. `CC(C)(OCc1nn(Cc2ccccc2)c2ccccc12)C(=O)O` [bindarit] (10 µM) returned a morphology score of 0.132. Compound `Cc1cc(C(=O)Nc2cccc(C(=O)Nc3cccc(C(F)(F)F)c3)c2)on1` (10 µM) gave a morphology score of -0.209.
